Numbering of substitutions follows the chain as printed.
What was measured:
Assay in all cases: PBM; 200 nM protein, PBS
Conditions in all cases: dsDNA, one strand shown
[1] = biological target: HOXC9 (Homo sapiens, UniProt P31274 178-260, K195R)
[2] = biological target: HOXA2 (Homo sapiens, UniProt O43364 129-215, R185T)
[3] = biological target: HOXC9 (Homo sapiens, UniProt P31274 178-260)
[4] = biological target: HOXC9 (Homo sapiens, UniProt P31274 178-260, R193K)
[5] = biological target: HOXA2 (Homo sapiens, UniProt O43364 129-215, Y150S)
Chain of HOXA2 (Homo sapiens, UniProt O43364 129-215, Y150S) (O43364 129-215 Y150S): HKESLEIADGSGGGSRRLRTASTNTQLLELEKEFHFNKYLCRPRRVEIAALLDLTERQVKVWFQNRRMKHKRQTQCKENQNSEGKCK

[6] = biological target: HOXA2 (Homo sapiens, UniProt O43364 129-215)
Chain of HOXA2 (Homo sapiens, UniProt O43364 129-215) (O43364 129-215): as the sequence (O43364 129-215 Y150S) above, with S22Y counted along it

[7] = biological target: HOXD13 (Homo sapiens, UniProt P35453 263-343, T313R)
Chain of HOXD13 (Homo sapiens, UniProt P35453 263-343, T313R) (P35453 263-343 T313R): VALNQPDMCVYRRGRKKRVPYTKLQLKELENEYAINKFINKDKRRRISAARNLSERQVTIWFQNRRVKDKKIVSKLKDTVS

[8] = biological target: HOXA2 (Homo sapiens, UniProt O43364 129-215, R185K)
Chain of HOXA2 (Homo sapiens, UniProt O43364 129-215, R185K) (O43364 129-215 R185K): as the sequence (O43364 129-215 Y150S) above, with S22Y, R57K counted along it

[9] = biological target: HOXD13 (Homo sapiens, UniProt P35453 263-343)
Chain of HOXD13 (Homo sapiens, UniProt P35453 263-343) (P35453 263-343): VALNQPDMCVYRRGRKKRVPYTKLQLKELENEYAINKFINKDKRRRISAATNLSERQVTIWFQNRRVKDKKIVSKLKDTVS

[10] = biological target: HOXD13 (Homo sapiens, UniProt P35453 263-343, T313A)
Chain of HOXD13 (Homo sapiens, UniProt P35453 263-343, T313A) (P35453 263-343 T313A): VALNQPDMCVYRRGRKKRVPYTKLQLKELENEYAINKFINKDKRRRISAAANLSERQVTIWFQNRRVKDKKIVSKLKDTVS

[11] = biological target: HOXC9 (Homo sapiens, UniProt P31274 178-260, R222W)
Chain of HOXC9 (Homo sapiens, UniProt P31274 178-260, R222W) (P31274 178-260 R222W): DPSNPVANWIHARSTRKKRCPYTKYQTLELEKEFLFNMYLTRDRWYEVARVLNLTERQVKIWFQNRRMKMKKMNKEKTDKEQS

[12] = biological target: MSX2 (Homo sapiens, UniProt P35548 130-214, R199I)
Chain of MSX2 (Homo sapiens, UniProt P35548 130-214, R199I) (P35548 130-214 R199I): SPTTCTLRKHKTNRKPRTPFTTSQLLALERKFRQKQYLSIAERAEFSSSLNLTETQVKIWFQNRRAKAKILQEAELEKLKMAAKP

[13] = biological target: MSX2 (Homo sapiens, UniProt P35548 130-214)
Chain of MSX2 (Homo sapiens, UniProt P35548 130-214) (P35548 130-214): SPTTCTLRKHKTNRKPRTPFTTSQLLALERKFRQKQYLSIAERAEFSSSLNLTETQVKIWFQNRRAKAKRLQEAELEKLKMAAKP

[14] = biological target: MSX2 (Homo sapiens, UniProt P35548 130-214, F161Y)
Chain of MSX2 (Homo sapiens, UniProt P35548 130-214, F161Y) (P35548 130-214 F161Y): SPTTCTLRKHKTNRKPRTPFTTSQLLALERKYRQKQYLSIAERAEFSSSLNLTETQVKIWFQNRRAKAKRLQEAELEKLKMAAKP

[15] = biological target: ALX1 (Homo sapiens, UniProt Q15699 118-204, L144V)
Chain of ALX1 (Homo sapiens, UniProt Q15699 118-204, L144V) (Q15699 118-204 L144V): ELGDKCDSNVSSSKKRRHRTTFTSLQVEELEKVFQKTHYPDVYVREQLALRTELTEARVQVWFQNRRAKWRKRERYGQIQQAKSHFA

[16] = biological target: ALX1 (Homo sapiens, UniProt Q15699 118-204, L144R)
Chain of ALX1 (Homo sapiens, UniProt Q15699 118-204, L144R) (Q15699 118-204 L144R): as the sequence (Q15699 118-204 L144V) above, with V27R counted along it

[17] = biological target: ALX1 (Homo sapiens, UniProt Q15699 118-204)
Chain of ALX1 (Homo sapiens, UniProt Q15699 118-204) (Q15699 118-204): as the sequence (Q15699 118-204 L144V) above, with V27L counted along it

[18] = biological target: CRX (Homo sapiens, UniProt O43186 26-111, E42D)
Chain of CRX (Homo sapiens, UniProt O43186 26-111, E42D) (O43186 26-111 E42D): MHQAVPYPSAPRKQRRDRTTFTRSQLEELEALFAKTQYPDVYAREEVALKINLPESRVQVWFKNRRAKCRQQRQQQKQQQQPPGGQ

[19] = biological target: PITX2 (Homo sapiens, UniProt Q99697 72-157)
[20] = biological target: CRX (Homo sapiens, UniProt O43186 26-111, R41L)
Chain of CRX (Homo sapiens, UniProt O43186 26-111, R41L) (O43186 26-111 R41L): as the sequence (O43186 26-111 E42D) above, with R16L, D17E counted along it

[21] = biological target: T1, NKX2-6 (Homo sapiens, UniProt A6NCS4 118-204, R150C)
T1 sequence: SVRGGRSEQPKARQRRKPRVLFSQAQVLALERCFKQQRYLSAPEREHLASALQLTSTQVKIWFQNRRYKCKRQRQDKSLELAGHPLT

[22] = biological target: ALX3 (Homo sapiens, UniProt O95076 139-225)
Chain of ALX3 (O95076 139-225): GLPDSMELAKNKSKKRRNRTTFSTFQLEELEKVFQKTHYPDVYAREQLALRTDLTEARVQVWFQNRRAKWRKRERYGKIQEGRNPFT

[23] = biological target: T2, VENTX (Homo sapiens, UniProt O95231 78-163)
T2 sequence: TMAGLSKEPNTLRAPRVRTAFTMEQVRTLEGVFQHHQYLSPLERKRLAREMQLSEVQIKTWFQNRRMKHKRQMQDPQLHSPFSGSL

[24] = biological target: HOXA7 (Homo sapiens, UniProt P31268 116-202)
Chain of HOXA7 (Homo sapiens, UniProt P31268 116-202) (P31268 116-202): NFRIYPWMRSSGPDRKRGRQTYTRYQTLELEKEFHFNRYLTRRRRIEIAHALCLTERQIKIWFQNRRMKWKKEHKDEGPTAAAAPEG

[25] = biological target: HOXC10 (Homo sapiens, UniProt Q9NYD6 254-340)
Chain of HOXC10 (Homo sapiens, UniProt Q9NYD6 254-340) (Q9NYD6 254-340): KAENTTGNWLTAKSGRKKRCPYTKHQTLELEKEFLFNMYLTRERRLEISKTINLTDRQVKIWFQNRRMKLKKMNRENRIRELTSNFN

[26] = biological target: HOXC10 (Homo sapiens, UniProt Q9NYD6 254-340, K271E)
Chain of HOXC10 (Homo sapiens, UniProt Q9NYD6 254-340, K271E) (Q9NYD6 254-340 K271E): as the sequence (Q9NYD6 254-340) above, with K18E counted along it

[27] = biological target: HOXA7 (Homo sapiens, UniProt P31268 116-202, W177C)
Chain of HOXA7 (Homo sapiens, UniProt P31268 116-202, W177C) (P31268 116-202 W177C): as the sequence (P31268 116-202) above, with W62C counted along it

[28] = biological target: T3, VENTX (Homo sapiens, UniProt O95231 78-163, Y115F)
T3 sequence: T2 sequence with Y38F

Chain of HOXC9 (Homo sapiens, UniProt P31274 178-260, R193K) (P31274 178-260 R193K): as the sequence (P31274 178-260 R222W) above, with R16K, W45R counted along it
Chain of HOXC9 (Homo sapiens, UniProt P31274 178-260, K195R) (P31274 178-260 K195R): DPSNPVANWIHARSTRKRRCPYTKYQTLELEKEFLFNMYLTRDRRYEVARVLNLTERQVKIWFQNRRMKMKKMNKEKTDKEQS
Chain of HOXC9 (Homo sapiens, UniProt P31274 178-260) (P31274 178-260): as the sequence (P31274 178-260 R222W) above, with W45R counted along it
Chain of HOXA2 (Homo sapiens, UniProt O43364 129-215, R185T) (O43364 129-215 R185T): as the sequence (O43364 129-215 Y150S) above, with S22Y, R57T counted along it

## ATTTGTTC
[1]
  binding signal: 11 upbm affinity estimate (log intensity, higher = more binding, comparable within an allelic series)
[2]
  binding signal: 9.37 upbm affinity estimate (log intensity, higher = more binding, comparable within an allelic series)
[3]
  binding signal: 10.9 upbm affinity estimate (log intensity, higher = more binding, comparable within an allelic series)
[4]
  binding signal: 11 upbm affinity estimate (log intensity, higher = more binding, comparable within an allelic series)
[5]
  binding signal: 10.8 upbm affinity estimate (log intensity, higher = more binding, comparable within an allelic series)
[6]
  binding signal: 9.22 upbm affinity estimate (log intensity, higher = more binding, comparable within an allelic series)

## CCCTGCGG
[1]
  binding signal: 9.55 upbm affinity estimate (log intensity, higher = more binding, comparable within an allelic series)
[2]
  binding signal: 7.02 upbm affinity estimate (log intensity, higher = more binding, comparable within an allelic series)
[3]
  binding signal: 9.73 upbm affinity estimate (log intensity, higher = more binding, comparable within an allelic series)
[7]
  binding signal: 9.39 upbm affinity estimate (log intensity, higher = more binding, comparable within an allelic series)
[4]
  binding signal: 9.6 upbm affinity estimate (log intensity, higher = more binding, comparable within an allelic series)
[8]
  binding signal: 10.3 upbm affinity estimate (log intensity, higher = more binding, comparable within an allelic series)
[9]
  binding signal: 9.44 upbm affinity estimate (log intensity, higher = more binding, comparable within an allelic series)
[10]
  binding signal: 9.6 upbm affinity estimate (log intensity, higher = more binding, comparable within an allelic series)
[11]
  binding signal: 9.56 upbm affinity estimate (log intensity, higher = more binding, comparable within an allelic series)
[5]
  binding signal: 10.5 upbm affinity estimate (log intensity, higher = more binding, comparable within an allelic series)
[6]
  binding signal: 7 upbm affinity estimate (log intensity, higher = more binding, comparable within an allelic series)

## CGCGGGAG
[1]
  binding signal: 9.47 upbm affinity estimate (log intensity, higher = more binding, comparable within an allelic series)
[3]
  binding signal: 9.59 upbm affinity estimate (log intensity, higher = more binding, comparable within an allelic series)
[12]
  binding signal: 9.38 upbm affinity estimate (log intensity, higher = more binding, comparable within an allelic series)
[4]
  binding signal: 9.43 upbm affinity estimate (log intensity, higher = more binding, comparable within an allelic series)
[13]
  binding signal: 9.23 upbm affinity estimate (log intensity, higher = more binding, comparable within an allelic series)
[11]
  binding signal: 9.64 upbm affinity estimate (log intensity, higher = more binding, comparable within an allelic series)
[14]
  binding signal: 9.25 upbm affinity estimate (log intensity, higher = more binding, comparable within an allelic series)

## CCCAGGTC
[1]
  binding signal: 9.66 upbm affinity estimate (log intensity, higher = more binding, comparable within an allelic series)
[3]
  binding signal: 9.74 upbm affinity estimate (log intensity, higher = more binding, comparable within an allelic series)
[15]
  binding signal: 6.5 upbm affinity estimate (log intensity, higher = more binding, comparable within an allelic series)
[4]
  binding signal: 9.58 upbm affinity estimate (log intensity, higher = more binding, comparable within an allelic series)
[16]
  binding signal: 6.45 upbm affinity estimate (log intensity, higher = more binding, comparable within an allelic series)
[11]
  binding signal: 9.65 upbm affinity estimate (log intensity, higher = more binding, comparable within an allelic series)
[17]
  binding signal: 6.46 upbm affinity estimate (log intensity, higher = more binding, comparable within an allelic series)

## AGGGGCTC
[1]
  binding signal: 9.39 upbm affinity estimate (log intensity, higher = more binding, comparable within an allelic series)
[3]
  binding signal: 9.62 upbm affinity estimate (log intensity, higher = more binding, comparable within an allelic series)
[7]
  binding signal: 9.61 upbm affinity estimate (log intensity, higher = more binding, comparable within an allelic series)
[4]
  binding signal: 9.46 upbm affinity estimate (log intensity, higher = more binding, comparable within an allelic series)
[9]
  binding signal: 9.68 upbm affinity estimate (log intensity, higher = more binding, comparable within an allelic series)
[10]
  binding signal: 9.7 upbm affinity estimate (log intensity, higher = more binding, comparable within an allelic series)
[11]
  binding signal: 9.6 upbm affinity estimate (log intensity, higher = more binding, comparable within an allelic series)

## AGATTAAA
[1]
  binding signal: 11.2 upbm affinity estimate (log intensity, higher = more binding, comparable within an allelic series)
[18]
  binding signal: 12.7 upbm affinity estimate (log intensity, higher = more binding, comparable within an allelic series)
[3]
  binding signal: 11.1 upbm affinity estimate (log intensity, higher = more binding, comparable within an allelic series)
[19]
  binding signal: 12.3 upbm affinity estimate (log intensity, higher = more binding, comparable within an allelic series)
[4]
  binding signal: 11.2 upbm affinity estimate (log intensity, higher = more binding, comparable within an allelic series)
[20]
  binding signal: 12.5 upbm affinity estimate (log intensity, higher = more binding, comparable within an allelic series)

## CCGGGTAC
[1]
  binding signal: 9.59 upbm affinity estimate (log intensity, higher = more binding, comparable within an allelic series)
[21]
  binding signal: 9.58 upbm affinity estimate (log intensity, higher = more binding, comparable within an allelic series)
[3]
  binding signal: 9.74 upbm affinity estimate (log intensity, higher = more binding, comparable within an allelic series)
[15]
  binding signal: 6.43 upbm affinity estimate (log intensity, higher = more binding, comparable within an allelic series)
[4]
  binding signal: 9.61 upbm affinity estimate (log intensity, higher = more binding, comparable within an allelic series)
[16]
  binding signal: 6.2 upbm affinity estimate (log intensity, higher = more binding, comparable within an allelic series)
[11]
  binding signal: 9.63 upbm affinity estimate (log intensity, higher = more binding, comparable within an allelic series)
[17]
  binding signal: 6.38 upbm affinity estimate (log intensity, higher = more binding, comparable within an allelic series)

## TTATACAA
[22]
  binding signal: 9.71 upbm affinity estimate (log intensity, higher = more binding, comparable within an allelic series)

## GATTGAGC
[23]
  binding signal: 9.7 upbm affinity estimate (log intensity, higher = more binding, comparable within an allelic series)

## CATCATCA
[23]
  binding signal: 10.4 upbm affinity estimate (log intensity, higher = more binding, comparable within an allelic series)

## CAGGTCCC
[24]
  binding signal: 8.47 upbm affinity estimate (log intensity, higher = more binding, comparable within an allelic series)
[25]
  binding signal: 10 upbm affinity estimate (log intensity, higher = more binding, comparable within an allelic series)
[26]
  binding signal: 10.1 upbm affinity estimate (log intensity, higher = more binding, comparable within an allelic series)
[27]
  binding signal: 8.4 upbm affinity estimate (log intensity, higher = more binding, comparable within an allelic series)

## AGCCGACC
[1]
  binding signal: 9.56 upbm affinity estimate (log intensity, higher = more binding, comparable within an allelic series)
[3]
  binding signal: 9.71 upbm affinity estimate (log intensity, higher = more binding, comparable within an allelic series)
[4]
  binding signal: 9.61 upbm affinity estimate (log intensity, higher = more binding, comparable within an allelic series)
[11]
  binding signal: 9.74 upbm affinity estimate (log intensity, higher = more binding, comparable within an allelic series)

## CACGTTTA
[23]
  binding signal: 10.1 upbm affinity estimate (log intensity, higher = more binding, comparable within an allelic series)

## ACCGCTTA
[23]
  binding signal: 10.8 upbm affinity estimate (log intensity, higher = more binding, comparable within an allelic series)

## AATTGGAC
[23]
  binding signal: 10.1 upbm affinity estimate (log intensity, higher = more binding, comparable within an allelic series)
[28]
  binding signal: 9.62 upbm affinity estimate (log intensity, higher = more binding, comparable within an allelic series)

## AACCAAAT
[23]
  binding signal: 10 upbm affinity estimate (log intensity, higher = more binding, comparable within an allelic series)
[2]
  binding signal: 9.12 upbm affinity estimate (log intensity, higher = more binding, comparable within an allelic series)
[6]
  binding signal: 9.13 upbm affinity estimate (log intensity, higher = more binding, comparable within an allelic series)

## AGGGGGTG
[1]
  binding signal: 9.33 upbm affinity estimate (log intensity, higher = more binding, comparable within an allelic series)
[3]
  binding signal: 9.51 upbm affinity estimate (log intensity, higher = more binding, comparable within an allelic series)
[4]
  binding signal: 9.39 upbm affinity estimate (log intensity, higher = more binding, comparable within an allelic series)
[11]
  binding signal: 9.42 upbm affinity estimate (log intensity, higher = more binding, comparable within an allelic series)
